Assay outcomes deposited in PubChem BioAssay by The Scripps Research Institute Molecular Screening Center.
SRC1 TRFRET art: counter-screen for PPARgamma SRC-1 recruitment agonists: TR-FRET artefact; TR-FRET detection artefact counter-screen, emission ratio; hits give high values; TR-FRET ratio at 8 µM; hit rate 0.34% among 99,000; in the data active means TR-FRET ratio above about 2300
PPARg SRC2 recr: PPARgamma-driven SRC-2 recruitment agonism | P37231 | PPARgamma LBD-SRC-2 recruitment, biochemical | activation, % at 8 µM | hit rate 0.34% among 200,000 | AID 1032
Target sequence (P37231 whole entry, looked up, the tested form may be a part): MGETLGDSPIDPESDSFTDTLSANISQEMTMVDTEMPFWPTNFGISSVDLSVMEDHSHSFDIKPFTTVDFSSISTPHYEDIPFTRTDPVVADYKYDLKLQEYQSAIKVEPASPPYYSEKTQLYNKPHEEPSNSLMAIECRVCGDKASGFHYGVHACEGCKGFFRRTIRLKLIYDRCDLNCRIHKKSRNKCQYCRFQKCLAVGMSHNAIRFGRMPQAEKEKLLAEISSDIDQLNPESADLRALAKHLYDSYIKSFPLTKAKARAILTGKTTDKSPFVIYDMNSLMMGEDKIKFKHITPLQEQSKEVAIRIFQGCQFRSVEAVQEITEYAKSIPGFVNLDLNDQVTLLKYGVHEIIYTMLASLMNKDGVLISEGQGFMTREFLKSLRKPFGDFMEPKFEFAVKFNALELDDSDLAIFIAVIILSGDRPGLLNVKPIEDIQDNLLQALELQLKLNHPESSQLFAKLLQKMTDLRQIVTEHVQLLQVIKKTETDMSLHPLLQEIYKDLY
TR-FRET SRC-2 ct: counter-screen for PPARgamma SRC-2 recruitment agonists: TR-FRET artefact; TR-FRET ratio at 8 µM; hit rate 0.4% among 200,000; hits give high values; in the data active means TR-FRET ratio above about 2000
PPARg SRC-1 ag: PPARgamma-driven SRC-1 recruitment agonism; activation, % at 8 µM; PPARgamma-SRC-1 coactivator recruitment biochemical assay; hit rate 0.41% among 200,000; in the data active means activation above about 19%
SRC3 TRFRET art: TR-FRET artefact, counter-screen to PPARgamma/SRC-3 agonist assay; PPARgamma/SRC-3 format; hits give high values; TR-FRET ratio at 8 µM; hit rate 0.39% among 99,000; AID 1048; in the data active means TR-FRET ratio above about 2000
PPARg SRC-3 ag: PPARgamma-driven SRC-3 recruitment agonism. biochemical PPARgamma/SRC-3 coactivator recruitment assay. activation, % at 8 µM. AID 731. hit rate 0.26% among 200,000. P37231; in the data active means activation above about 23%
PPARg SRC2 ag: confirmation of agonists of SRC-2 recruitment by human PPARgamma. shares compounds with PPARg SRC-3 ag. biochemical SRC-2 recruitment by PPARgamma. activation, % at 8 µM. hit rate 52% among 790
PPARg SRC1 conf: confirmation of agonists of SRC-1 recruitment by human PPARgamma; shares compounds with PPARg SRC-3 ag; PPARgamma–SRC-1 coactivator recruitment biochemical assay; activation, % at 8 µM; hit rate 43% among 790; in the data active means activation above about 20%
PPARg SRC3 conf: human PPARgamma SRC-3 recruitment agonism, confirmation. shares compounds with PPARg SRC-3 ag. biochemical PPARgamma-SRC-3 coactivator recruitment, agonist mode. activation, % at 8 µM. hit rate 29% among 790; in the data active means activation above about 24%
A number is an active result. Only some compounds are listed: those with a hit (about 0.9% of all), similar ones and a draw of the others. Unless noted, no stated cut-off is given here; in the data, active means activation above about 22%; inactive means the rest.

`Fc1cccc(Cl)c1CSc1nnc2ccccn12` gave SRC1 TRFRET art inactive, PPARg SRC2 recr inactive, TR-FRET SRC-2 ct inactive, PPARg SRC-1 ag inactive, SRC3 TRFRET art inactive and PPARg SRC-3 ag inactive.
Screening O=C(Nc1ccc(S(=O)(=O)Nc2ncccn2)cc1)c1ccc(Br)s1 returned PPARg SRC2 recr 22, TR-FRET SRC-2 ct 2098, PPARg SRC-1 ag inactive, PPARg SRC-3 ag 37, PPARg SRC2 ag 23, PPARg SRC1 conf inactive and PPARg SRC3 conf inactive.
For COc1ccc(OC)c(C(=O)COC(=O)c2cc(C)oc2C)c1 the results were PPARg SRC2 recr inactive, TR-FRET SRC-2 ct inactive, PPARg SRC-1 ag inactive and PPARg SRC-3 ag inactive.
`Cc1ccc(/C=N/Nc2ccc3ccccc3n2)o1` gave SRC1 TRFRET art inactive, PPARg SRC2 recr inactive, TR-FRET SRC-2 ct inactive, PPARg SRC-1 ag 22.2, SRC3 TRFRET art inactive, PPARg SRC-3 ag inactive, PPARg SRC2 ag inactive, PPARg SRC1 conf inactive and PPARg SRC3 conf inactive.
`O=C(CSc1nnc(COc2cccc3cccnc23)o1)N1CCc2ccccc21` gave PPARg SRC2 recr inactive, TR-FRET SRC-2 ct inactive, PPARg SRC-1 ag 20, PPARg SRC-3 ag inactive, PPARg SRC2 ag inactive, PPARg SRC1 conf inactive and PPARg SRC3 conf inactive.
Screening CCO[C@H]1OC(C(=O)N2CCN(Cc3ccc4c(c3)OCO4)CC2)=C[C@@H](c2ccccc2)[C@@H]1CCCO returned SRC1 TRFRET art inactive, PPARg SRC2 recr inactive, TR-FRET SRC-2 ct inactive, PPARg SRC-1 ag inactive, SRC3 TRFRET art inactive and PPARg SRC-3 ag inactive.
`Clc1cccc(-c2ccc(C=Nc3ccc(N4CCOCC4)cc3)o2)c1Cl` gave SRC1 TRFRET art 2633, PPARg SRC2 recr 27, TR-FRET SRC-2 ct 2206, PPARg SRC-1 ag 24, SRC3 TRFRET art inactive, PPARg SRC-3 ag inactive, PPARg SRC2 ag 36, PPARg SRC1 conf 29 and PPARg SRC3 conf inactive.
Screening CCOC(=O)c1sc(-c2ccccn2)nc1C returned SRC1 TRFRET art inactive, PPARg SRC2 recr inactive, TR-FRET SRC-2 ct inactive, PPARg SRC-1 ag inactive, SRC3 TRFRET art inactive and PPARg SRC-3 ag inactive.
`CC12CCC(C(=O)N(CSC(=S)N/N=C\c3ccccc3O)C1=O)C2(C)C` (stereo not drawn) gave PPARg SRC2 recr 30.2, TR-FRET SRC-2 ct inactive, PPARg SRC-1 ag inactive, PPARg SRC-3 ag 42.9, PPARg SRC2 ag 45.6, PPARg SRC1 conf 43.5 and PPARg SRC3 conf 24.9.
`O=C(Nc1ccc(Cl)cc1)Nc1ccc(S(=O)(=O)Nc2ncccn2)cc1` gave SRC1 TRFRET art inactive, PPARg SRC2 recr inactive, TR-FRET SRC-2 ct inactive, PPARg SRC-1 ag inactive, SRC3 TRFRET art inactive and PPARg SRC-3 ag inactive.
Screening COc1ccc(N=Cc2sc(O)c3ccccc23)cc1 returned PPARg SRC2 recr 28.1, TR-FRET SRC-2 ct inactive, PPARg SRC-1 ag 22.3, PPARg SRC-3 ag 26.3, PPARg SRC2 ag inactive, PPARg SRC1 conf inactive and PPARg SRC3 conf inactive.
CCC(=O)N1CCc2cc(Br)cc(S(=O)(=O)N(C)c3ccc(OC)cc3OC)c21 was read as SRC1 TRFRET art inactive, PPARg SRC2 recr inactive, TR-FRET SRC-2 ct inactive, PPARg SRC-1 ag inactive, SRC3 TRFRET art inactive and PPARg SRC-3 ag inactive.
`CCCn1c(SCC(=O)Nc2cccc(S(=O)(=O)N3CCCC3)c2)n[nH]c1=O` gave SRC1 TRFRET art inactive, PPARg SRC2 recr inactive, TR-FRET SRC-2 ct inactive, PPARg SRC-1 ag inactive, SRC3 TRFRET art inactive and PPARg SRC-3 ag inactive.
Screening O=C(C1=C(O)C(=O)N(CCc2ccccc2)C1c1ccncc1)c1cc2ccccc2o1 (stereo not drawn) returned SRC1 TRFRET art 2514, PPARg SRC2 recr 24.6, TR-FRET SRC-2 ct 2092, PPARg SRC-1 ag 20.6, SRC3 TRFRET art 2106, PPARg SRC-3 ag inactive, PPARg SRC2 ag 26.2, PPARg SRC1 conf inactive and PPARg SRC3 conf inactive.
For CCOC(=O)C(=NC(C)CC)NNc1ccc(Br)cc1 (stereo not drawn) the results were SRC1 TRFRET art inactive, PPARg SRC2 recr inactive, TR-FRET SRC-2 ct inactive, PPARg SRC-1 ag inactive, SRC3 TRFRET art inactive and PPARg SRC-3 ag inactive.
`Cc1c2cc(O)c(=O)cc-2oc2cc(O)c(O)cc12` gave PPARg SRC2 recr inactive, TR-FRET SRC-2 ct inactive, PPARg SRC-1 ag inactive, PPARg SRC-3 ag 27, PPARg SRC2 ag inactive, PPARg SRC1 conf inactive and PPARg SRC3 conf inactive.
For O=C(CCCCCn1c(=S)[nH]c2cc3c(cc2c1=O)OCO3)N1CCN(C(=O)c2ccco2)CC1 the results were PPARg SRC2 recr 31.7, TR-FRET SRC-2 ct inactive, PPARg SRC-1 ag inactive, PPARg SRC-3 ag 25.7, PPARg SRC2 ag inactive, PPARg SRC1 conf inactive and PPARg SRC3 conf inactive.
Screening COC(=O)c1sccc1-c1ccc(/C=N/OC(=O)c2ccccc2)o1 returned PPARg SRC2 recr 56.0, TR-FRET SRC-2 ct 2291, PPARg SRC-1 ag 31.2, PPARg SRC-3 ag 46.7, PPARg SRC2 ag 55.9, PPARg SRC1 conf 49.2 and PPARg SRC3 conf 39.7.
For COc1ccc(S(=O)(=O)Nc2ccc3c(c2)OCO3)cc1C the results were PPARg SRC2 recr 24, TR-FRET SRC-2 ct inactive, PPARg SRC-1 ag inactive, PPARg SRC-3 ag inactive, PPARg SRC2 ag inactive, PPARg SRC1 conf inactive and PPARg SRC3 conf inactive.
`Cc1cccc(Cn2cc(SCC(=O)Nc3nccs3)c3ccccc32)c1` gave PPARg SRC2 recr inactive, TR-FRET SRC-2 ct inactive, PPARg SRC-1 ag inactive and PPARg SRC-3 ag inactive.
Screening CCOC(=O)CS(=O)(=O)c1ccccc1 returned PPARg SRC2 recr inactive, TR-FRET SRC-2 ct inactive, PPARg SRC-1 ag inactive and PPARg SRC-3 ag inactive.
For Cc1cccc(N=C2NC(=O)S/C2=C\c2ccco2)c1 the results were SRC1 TRFRET art 2337, PPARg SRC2 recr inactive, TR-FRET SRC-2 ct inactive, PPARg SRC-1 ag 22, SRC3 TRFRET art inactive, PPARg SRC-3 ag inactive, PPARg SRC2 ag inactive, PPARg SRC1 conf inactive and PPARg SRC3 conf inactive.
For CN(C)c1ccc(/C=C/c2ccc3ccccc3[n+]2C)cc1 the results were SRC1 TRFRET art 3396, PPARg SRC2 recr 94, TR-FRET SRC-2 ct 2876, PPARg SRC-1 ag 66, SRC3 TRFRET art 2738, PPARg SRC-3 ag 59, PPARg SRC2 ag 41, PPARg SRC1 conf 33 and PPARg SRC3 conf 31.
Screening COC(=O)C1CC(O)CN1C(=O)NC1CCCCC1 (stereo not drawn) returned SRC1 TRFRET art inactive, PPARg SRC2 recr inactive, TR-FRET SRC-2 ct inactive, PPARg SRC-1 ag inactive, SRC3 TRFRET art inactive and PPARg SRC-3 ag inactive.
Screening COc1ccc2nc(SCc3cccnc3)c(C#N)cc2c1 returned PPARg SRC2 recr inactive, TR-FRET SRC-2 ct inactive, PPARg SRC-1 ag 83, PPARg SRC-3 ag 69, PPARg SRC2 ag 53, PPARg SRC1 conf 42 and PPARg SRC3 conf 33.
Screening COc1ccc(/C(N)=N/OC(=O)CN(C)S(=O)(=O)c2ccccc2)cc1 returned SRC1 TRFRET art inactive, PPARg SRC2 recr inactive, TR-FRET SRC-2 ct inactive, PPARg SRC-1 ag inactive, SRC3 TRFRET art inactive and PPARg SRC-3 ag inactive.
